Data as given in PubChem BioAssay AID393 (SGCOxCompounds, 2006).
The source made the active and inactive calls. How the calls were made is not given here.

target: Serine/threonine-protein kinase pim-1 (Homo sapiens) (UniProt P11309); experiment: PIM1 kinase ligand binding by thermal shift, biophysical, human, melting temperature shift (AID 393); settings: Thermal shift assay, active compounds read high; at 10 µM, protein 2 µM, buffer 10 mM PIPES, pH 6.5, NaCl 150 mM unless noted
Sequence (P11309 whole entry, looked up): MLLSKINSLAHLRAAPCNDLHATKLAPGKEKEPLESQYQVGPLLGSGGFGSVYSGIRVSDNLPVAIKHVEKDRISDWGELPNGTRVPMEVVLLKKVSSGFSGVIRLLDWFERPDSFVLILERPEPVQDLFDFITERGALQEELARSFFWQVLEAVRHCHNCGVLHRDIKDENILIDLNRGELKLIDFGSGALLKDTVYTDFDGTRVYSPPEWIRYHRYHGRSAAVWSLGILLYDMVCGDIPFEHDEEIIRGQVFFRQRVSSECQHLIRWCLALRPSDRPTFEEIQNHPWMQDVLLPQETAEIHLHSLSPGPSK

Tm shift, active:
O=c1[nH]c(O)c2c1c1c3ccccc3nc1n1cncc21 9.3 Celsius [at 10 µM, protein 2 µM, buffer 10 mM Na Citrate, pH 6.5, NaCl 150 mM]
Nc1ccc(-c2cnc3ccc(NC4CCOCC4)nn23)cc1 4.71 Celsius
Clc1cccc(Nc2ccn3ncc(-c4ccc5c(c4)OCO5)c3n2)c1 6.19 Celsius
